These results are taken from PubChem BioAssay.

Each structure is given as a SMILES string. For part of these data: Entries with a potency or affinity are not part of this list. The source made the active and inactive calls.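 How the source made its calls, unless noted: active means primary screen activator hit with a dose response curve and TRPC4 channel activation at any tested dose; inactive means no activation, no dose response, or not a primary hit.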

The subject of assay [1] is TRPC4 beta (transient receptor potential cation channel C4), mouse. Kind of assay: activators of mouse TRPC4 channel, confirmation, cell-based, Fluo4 calcium, HEK293 TRPC4beta/mu-opioid, duplicates, 10 µM (AID 2426;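 active means fluorescence ratio normalized to control raised more than 50% in primary screen plus both repeat runs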). As to conditions: Fluo4 calcium fluorescence, at 10 µM; stronger effect = higher value.
In assay [2] the test system is transient receptor potential cation channel C4 beta (TRPC4), mouse. Description: activators of mouse TRPC4 channel, confirmation, cell-based, second round, Fluo4, HEK293 TRPC4beta/mu-opioid, 1 µM (AID 2461;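 active means primary screen active and over 50% activation in each of two duplicate runs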). As to conditions: Fluo4 calcium fluorescence, at 1 µM; stronger effect = higher value.
Assay [3] relates to TRPC4 (transient receptor potential cation channel C4 beta), mouse. Kind of assay: positive allosteric modulators of mouse TRPC4, confirmation, cell-based, second round, Fluo-4, HEK293 TRPC4beta/mu-opioid, 1 µM (AID 2554;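 active means primary screen hit whose fluorescence ratio, in both repeats, exceeds the weak agonist control mean by 3 SD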). The conditions noted are these: DAMGO EC20, Fluo-4 calcium flux, at 1 µM; stronger effect = higher value. (Calcium flux is commonly read through the fluorescence of an indicator in the cells.)

The subject of assay [4] is TRPC4 beta (transient receptor potential cation channel C4), mouse. Description: positive allosteric modulators of mouse TRPC4, confirmation, cell-based, Fluo-4, HEK293 TRPC4beta/mu-opioid (AID 2555;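 active means primary screen hit whose calcium fluorescence ratio, in both repeats, exceeds the weak agonist control mean by 3 SD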). The conditions noted are these: DAMGO EC20, Fluo-4 calcium flux, at 10 µM; stronger effect = higher value.
For assay [5], the target named is Short transient receptor potential channel 4 (Mus musculus) (UniProt Q9QUQ5). Kind of assay: inhibitors of mouse TRPC4 channel, confirmation, cell-based, Fluo4, HEK293 TRPC4beta/mu-opioid (AID 2636;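 active means calcium signal cut by more than 3 SD below the full-agonist control yet still positive, in both repeats and the earlier primary screen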). As to conditions: DAMGO, Fluo4 calcium flux, at 10 µM; stronger effect = higher value.
Short transient receptor potential channel 4 (Mus musculus), sequence (Q9QUQ5 whole entry, looked up): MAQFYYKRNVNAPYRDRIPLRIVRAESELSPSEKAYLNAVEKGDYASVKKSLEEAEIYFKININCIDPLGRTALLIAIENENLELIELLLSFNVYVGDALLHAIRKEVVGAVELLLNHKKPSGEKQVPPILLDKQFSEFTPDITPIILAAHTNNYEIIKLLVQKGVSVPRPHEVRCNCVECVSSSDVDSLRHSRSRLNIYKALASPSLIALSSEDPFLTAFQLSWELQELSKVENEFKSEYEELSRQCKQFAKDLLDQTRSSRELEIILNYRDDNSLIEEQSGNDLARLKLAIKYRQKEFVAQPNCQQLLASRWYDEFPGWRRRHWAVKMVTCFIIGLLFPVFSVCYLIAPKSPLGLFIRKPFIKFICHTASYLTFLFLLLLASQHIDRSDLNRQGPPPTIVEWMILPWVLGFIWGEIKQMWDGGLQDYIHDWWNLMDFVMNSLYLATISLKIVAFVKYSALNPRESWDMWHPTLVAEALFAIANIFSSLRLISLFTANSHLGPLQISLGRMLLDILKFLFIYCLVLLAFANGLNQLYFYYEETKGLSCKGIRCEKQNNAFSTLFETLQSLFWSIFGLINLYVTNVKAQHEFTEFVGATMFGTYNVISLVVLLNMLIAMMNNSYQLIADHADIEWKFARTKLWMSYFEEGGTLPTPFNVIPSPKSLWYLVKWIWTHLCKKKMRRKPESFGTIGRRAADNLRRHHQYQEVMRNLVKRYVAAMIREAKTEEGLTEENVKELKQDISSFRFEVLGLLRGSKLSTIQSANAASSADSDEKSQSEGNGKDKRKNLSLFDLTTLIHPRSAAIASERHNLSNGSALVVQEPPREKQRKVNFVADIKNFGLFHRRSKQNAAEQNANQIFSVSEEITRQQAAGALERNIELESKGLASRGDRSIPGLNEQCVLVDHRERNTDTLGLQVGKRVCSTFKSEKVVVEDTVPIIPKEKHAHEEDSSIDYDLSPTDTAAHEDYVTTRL
For assay [6] the target is unchanged. Description: inhibitors of mouse TRPC4 channel, confirmation, cell-based, second round, Fluo4, HEK293 TRPC4beta/mu-opioid, 1 µM (AID 2637;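 active means calcium signal ratio cut to more than 3 SD under the fully stimulated control mean yet still positive, in both repeats and the primary screen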;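 on inhibition: percent of integrated ratio relative to wells lacking test compound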). As to conditions: Fluo4 calcium flux, DAMGO, at 1 µM; stronger effect = higher value.
For assay [7] the target is unchanged. Description: mouse TRPC4 channel activators, dose response, cell-based, HEK293 TRPC4/mu-opioid, Fluo-4 calcium (AID 434937).
Assay [8] has the same target. Kind of assay: TRPC4 positive allosteric modulators, dose response, cell-based, HEK293 TRPC4/mu-opioid, Fluo-4 calcium, EC20 DAMGO (AID 434941;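 active means earlier screen potentiator hit that boosts the TRPC4 ion channel at some dose, with a dose response; inactive means no potentiation, no dose response, or not a prior hit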;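 further: calcium entry triggered by an EC20 dose of DAMGO at the co-expressed mu-opioid receptor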).
Assay [9] has as its target Short transient receptor potential channel 6 (Mus musculus) (UniProt Q61143). Description: inhibition of mouse TRPC6 channel, confirmation, selectivity assay for TRPC4 inhibitor project, cell-based, HEK293, membrane potential dye, duplicate (AID 434948;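 active means active in primary screen and both duplicates, each dropping signal beyond three positive-control SD with fluorescence still positive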). As to conditions: HEK293 TRPC6, membrane potential dye fluorescence, at 10 µM, stimulated with maximal-effect acetylcholine; stronger effect = higher value.

The target is the same in assay [10]. Kind of assay: activation of mouse TRPC6 channel, confirmation, selectivity assay for TRPC4 activator project, cell-based, HEK293, membrane potential dye, duplicate (AID 434950;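 active means membrane potential signal rise above negative control mean plus 3 SD in both duplicates, also active in the earlier TRPC4 screen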). The conditions noted are these: HEK293 TRPC6, membrane potential fluorescence, at 10 µM; stronger effect = higher value.
Assay [11] has the same target. Kind of assay: TRPC6 potentiation by TRPC4 potentiator hits, confirmation, selectivity assay for TRPC4 potentiator project, HEK293 cells, membrane potential dye, duplicate (AID 434952;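 active means compound raising the membrane signal above positive-control mean plus 3 SD in both repeats, and a primary screen hit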). As to conditions: HEK293 TRPC6, membrane potential dye fluorescence, at 10 µM, maximal acetylcholine added after compound; stronger effect = higher value.
Assay [12] has as its target Short transient receptor potential channel 4 (Mus musculus) (UniProt Q9QUQ5). Kind of assay: calcium flux activators in TRPC4/5HT1a cells, counter-screen for TRPC4 activator project, cell-based, second counter screen, HEK293 TRPC4/5HT1a, Fluo-4 (AID 434977;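 active means calcium signal rise above buffer-control mean plus 5 SD in both duplicates, and also a hit in the primary screen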). The conditions noted are these: Fluo-4 calcium flux, at 10 µM; stronger effect = higher value.
Assay [13] is described as follows: calcium flux inhibitors in TRPC4/5HT1a cells, confirmation, counter-screen for TRPC4 inhibitor project, cell-based, second counter screen, HEK293 TRPC4/5HT1a, Fluo-4 (AID 434978;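 active means primary screen active whose calcium signal fell more than 3 SD beyond the full-serotonin control mean in both duplicate plates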;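 on outcome: serotonin given first at submaximal then at maximal dose after compound preincubation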). As to conditions: Fluo-4 calcium flux, at 10 µM, serotonin added to trigger calcium flux; stronger effect = higher value.
Assay [14] deals with TRPC4 (mouse), co-expressed with 5HT1a in HEK293. Description: calcium flux potentiators in TRPC4/5HT1a cells, confirmation, counter-screen for TRPC4 potentiator project, cell-based, second counter screen, HEK293 TRPC4/5HT1a, Fluo-4 (AID 434979;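 active means signal rise over 3 SD above mean of control wells given weak agonist, in both repeats and first screen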). The conditions noted are these: Fluo-4 calcium flux, at 10 µM, serotonin added at its EC20 dose; stronger effect = higher value.
Assay [15] can be described thus: calcium flux activation in mu-opioid HEK293 cells, confirmation, counter-screen for TRPC4 activator project, cell-based, HEK293 mu-opioid receptor line (AID 449723;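 active means hit in primary screen, with calcium signal over 5 SD above buffer well mean in both duplicates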;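 further: counter screen cells carry the mu-opioid receptor alone and lack TRPC4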). The conditions noted are these: Fluo-4 calcium fluorescence, at 10 µM; stronger effect = higher value.
The nature of assay [16]: calcium flux enhancement in mu-opioid HEK293 cells, confirmation, counter-screen for TRPC4 allosteric potentiator project, cell-based, HEK293 mu-opioid receptor line (AID 449724;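 active means calcium signal rise more than 3 SD above the low-dose agonist control mean, in both duplicate plates and the primary screen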;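 further: HEK293 cells carrying mu-opioid receptor only with no TRPC4 channel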). As to conditions: Fluo-4 calcium flux, at 10 µM, compound added before EC20 DAMGO stimulus; stronger effect = higher value.

Short transient receptor potential channel 6 (Mus musculus), sequence (Q61143 whole entry, looked up): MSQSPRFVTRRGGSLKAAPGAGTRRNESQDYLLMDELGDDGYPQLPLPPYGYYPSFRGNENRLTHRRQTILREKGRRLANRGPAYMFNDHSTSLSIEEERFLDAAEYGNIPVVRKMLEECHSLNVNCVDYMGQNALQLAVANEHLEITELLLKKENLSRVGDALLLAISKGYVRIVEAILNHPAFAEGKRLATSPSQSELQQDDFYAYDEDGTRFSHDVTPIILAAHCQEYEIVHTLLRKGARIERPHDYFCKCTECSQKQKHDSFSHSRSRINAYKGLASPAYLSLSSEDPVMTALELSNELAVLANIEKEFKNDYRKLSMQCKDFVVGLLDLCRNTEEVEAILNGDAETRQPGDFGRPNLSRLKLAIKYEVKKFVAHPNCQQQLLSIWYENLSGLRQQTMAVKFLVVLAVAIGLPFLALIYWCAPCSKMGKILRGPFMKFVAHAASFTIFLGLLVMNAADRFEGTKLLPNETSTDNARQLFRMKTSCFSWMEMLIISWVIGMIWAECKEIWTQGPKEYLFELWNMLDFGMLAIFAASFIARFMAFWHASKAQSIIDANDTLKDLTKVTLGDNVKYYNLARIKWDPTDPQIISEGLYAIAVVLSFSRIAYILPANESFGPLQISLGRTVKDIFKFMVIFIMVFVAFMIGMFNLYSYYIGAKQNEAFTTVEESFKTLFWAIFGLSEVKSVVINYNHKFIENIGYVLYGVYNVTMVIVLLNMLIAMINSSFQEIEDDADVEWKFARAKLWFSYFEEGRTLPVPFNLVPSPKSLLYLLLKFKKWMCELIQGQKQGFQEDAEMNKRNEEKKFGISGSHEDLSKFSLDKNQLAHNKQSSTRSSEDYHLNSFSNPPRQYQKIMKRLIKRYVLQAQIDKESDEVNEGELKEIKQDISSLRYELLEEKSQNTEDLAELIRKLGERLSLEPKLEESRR

One may read the inhibition as the share of the control response that was lost under treatment. As for `Cc1ccc(C(=O)NC(=S)Nc2c(C)ccc3nsnc23)cc1`, the result in assay [1], in assay [2], in assay [3], in assay [4], in assay [7] and in [8] was inactive. Moreover, the outcome in [9], in [10], in assay [11], in assay [12], in assay [14] and in assay [15] was inactive. Moreover, the outcome in assay [16] was inactive. For the same molecule, the inhibition is 86% (active) in assay [5], 45% (active) in [6] and 18.1% (active) in [13].

`CCCNCc1cc(Br)ccc1OCC(=O)NCCc1ccccc1`: the result in [1], in assay [2], in [3], in [4], in assay [7] and in [8] was inactive. Also, the molecule was called inactive in assay [9], in assay [10], in [11], in [12], in assay [13] and in assay [14]. Moreover, the outcome in assay [15] and in [16] was inactive. Moreover, the inhibition is 99% (active) in assay [5] and 52% (active) in [6].

For the molecule `CC(C)n1c(NCc2c[nH]c3ccccc23)nc2ccccc21`, the result in assay [1], in [2], in assay [3], in [4], in assay [6] and in assay [7] was inactive. For the same molecule, the outcome in assay [8], in assay [10], in assay [11], in [12], in assay [14] and in assay [15] was inactive. Moreover, in assay [16], the result was inactive. Besides, the figures for the inhibition in [5], in assay [9] and in [13] were 50% (active), 33.5% (active) and 26.4% (active), respectively.

As for `COc1ccc(F)cc1C(=O)C1CCCN(Cc2ccc3c(c2)OCCO3)C1` (stereo not given), the result in assay [1], in assay [2], in assay [3], in assay [4], in [6] and in assay [7] was inactive. The result in assay [8], in assay [9], in assay [10], in assay [11], in assay [12] and in [14] was inactive. The result in [15] and in assay [16] was inactive. In addition, the inhibition in [5] is 94% (active); in assay [13], 38.7% (active).

For `Cc1[nH]c2ccc(C(=O)OC(C)C(=O)N(C)c3ccccc3)cc2c1C` (stereo not given), the outcome in assay [1], in [2], in assay [3], in [4], in assay [5] and in assay [6] was inactive. Further, the outcome in assay [7], in assay [8], in assay [9], in assay [10], in assay [11] and in assay [12] was inactive. Besides, the result in assay [13], in assay [14], in assay [15] and in assay [16] was inactive.

`O=C1COc2ccc(N3C(=O)C=CC3=O)cc2N1`: the result in [1], in assay [2], in assay [3], in assay [4], in assay [6] and in assay [7] was inactive. Further, the result in assay [8], in [9], in [10], in assay [11], in assay [12] and in assay [14] was inactive. Also, the result in assay [15] and in assay [16] was inactive. In addition, the inhibition in assay [5] was 88% (active); in [13] it was 31.1% (active).

For `c1ccc(NC(=NCc2ccco2)c2ccccc2)cc1`, the outcome in [1], in assay [2], in assay [3], in assay [4], in [7] and in [8] was inactive. In addition, the result in assay [9], in assay [10], in [11], in assay [12], in [13] and in [14] was inactive. The outcome in assay [15] and in [16] was inactive. Moreover, the inhibition in assay [5] was 94% (active); in assay [6], 45% (active).

With `Cc1ncsc1CCOC(=O)c1cccc([N+](=O)[O-])c1`, the result in [1], in [2], in [3], in assay [4], in assay [7] and in assay [8] was inactive. For the same molecule, the molecule was classed as inactive in assay [9], in assay [10], in [11], in [12], in assay [14] and in assay [15]. Also, the outcome in assay [16] was inactive. Further, the values for the inhibition in assay [5], in assay [6] and in assay [13] were 83% (active), 49% (active) and 40% (active), respectively.

`COc1ccc(CN2CCN(Cc3ccc(C(F)(F)F)cc3)CC2)c(OC)c1`: the outcome in assay [1], in assay [2], in assay [3], in [4], in assay [7] and in [8] was inactive. In addition, the molecule was called inactive in [9], in assay [10], in assay [11], in assay [12], in [14] and in assay [15]. The result in assay [16] was inactive. For the same molecule, the inhibition in assay [5] was 95% (active); in [6], 41% (active); in assay [13] it was 23% (active).

On to `c1ccc(Nc2n[nH]nc2-c2ccccc2)cc1`, for which the outcome in [1], in [2], in assay [3], in [4], in [7] and in assay [8] was inactive. Also, the molecule was called inactive in assay [9], in assay [10], in assay [11], in [12], in assay [14] and in assay [15]. For the same molecule, the result in [16] was inactive. Besides, the inhibition in assay [5] was 96% (active); in assay [6] it was 60% (active); in [13] it was 17.4% (active).

Turning to `O=[N+]([O-])c1ccc(CN2CCN(Cc3c[nH]c4ccccc34)CC2)cc1`, the outcome in assay [1], in [2], in assay [3], in assay [4], in assay [6] and in assay [7] was inactive. Also, the outcome in assay [8], in [9], in assay [10], in assay [11], in assay [12] and in [14] was inactive. The outcome in assay [15] and in [16] was inactive. The inhibition in assay [5] was 83% (active); in assay [13], 28.9% (active).

As for `COCCn1c(SCc2ccc(OC)c(F)c2)nc2ccccc2c1=O`, the result in assay [1], in [2], in assay [3], in [4], in assay [6] and in [7] was inactive. Further, the outcome in assay [8], in assay [9], in [10], in assay [11], in assay [12] and in assay [14] was inactive. Further, the result in assay [15] and in assay [16] was inactive. Moreover, the inhibition in assay [5] was 95% (active); in assay [13] it was 16.1% (active).

Consider `N#Cc1c(NC(=O)C2CC(Cl)=CCC2C(=O)O)sc2c1CCCCC2` (stereo not given), for which the result in assay [1], in assay [2], in assay [3], in assay [4], in assay [6] and in assay [7] was inactive. Also, the result in assay [8], in [9], in assay [10], in [11], in assay [12] and in assay [14] was inactive. The result in assay [15] and in [16] was inactive. In addition, the inhibition in assay [5] is 51% (active); in [13], 18.6% (active).

`CCCCn1c(NCc2ccc(N(C)C)cc2)nc2ccccc21`: the outcome in [1], in [2], in [3], in assay [4], in [7] and in assay [8] was inactive. In addition, the outcome in assay [10], in [11], in assay [12], in [14], in [15] and in assay [16] was inactive. Also, the inhibition is 93% (active) in assay [5], 50% (active) in [6], 51.5% (active) in assay [9] and 24.4% (active) in [13].

For `Cn1cc(-c2nc3ccccc3[nH]2)c2ccccc21`, the outcome in assay [1], in assay [2], in [3], in assay [4], in assay [7] and in assay [8] was inactive. The call in assay [10], in [11], in [12], in assay [14], in assay [15] and in assay [16] was inactive. In addition, the inhibition in [5] was 99% (active); in assay [6] it was 49% (active); in assay [9], 5.5% (active); in assay [13], 41.1% (active).
